# Pf growth 48h = inhibits P. falciparum growth in the first generation, 48 h | AID 504832 | Potency, µM (doses to about 28.7 µM), for the others: at the top dose activity change, negative = inhibition, hits mostly inhibitors | 5.9% of 310,000 active | P. falciparum luciferase growth in erythrocytes, 48 h; also: % is scaled to controls: 0 for no effect and ±100 for the full control effect
#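 A one-generation exposure of luciferase-tagged malaria parasites in RPMI 1640/Albumax erythrocyte culture, 37 C and 5% CO2. Inhibition is inferred from decreased luminescence after adding detection reagent.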
# SARS PLP yeast = blocks SARS-CoV papain-like protease in a yeast assay. AID 485353. Potency, µM (titrated, usually from 32.9 µM), for inactives: at the highest dose activity, positive = growth rescue, actives largely listed as activators. S. cerevisiae expressing SARS-CoV PLpro, growth rescue. 0.19% of 330,000 active; calls by dose curve; also: 0% is about no effect; nearly all actives have a fitted effect of over 55% in size
# NS1 function inh = inhibitors of influenza NS1 protein function; 0.4% of 270,000 active; AID 2326; Potency, µM (series often up to 46.1 µM), without a hit: top-dose activity, positive = more growth; calls by dose curve; also: actives are rising curves; nearly all actives have a fitted effect of over 50% in size
#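 Recovery from NS1-induced slow growth read by OD600 in budding yeast switched to galactose assay medium (pH 6.0, -URA) at 1:100 dilution. Compound 23 nl per well; the matching strain lacking NS1 serves as control.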
# Pf growth 96h = P. falciparum growth inhibition at 96 hours. P. falciparum luciferase reporter growth, 96 h. Potency, µM (highest dose often 28.7 µM), for the others: top-dose activity change, negative = inhibition, actives largely listed as inhibitors. 6.9% of 320,000 active; also: % is scaled to controls: 0 for no effect and ±100 for the full control effect
#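 Erythrocytes infected with luciferase-expressing P. falciparum were dispensed at 2% hematocrit and 0.05% parasitemia (final), then incubated with compounds 96 hours at 37 C in 5% CO2. Luminescence after detection reagent addition reported growth.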
# Numbers without * were called inactive; ? = inconclusive; . = no result shown; [ ] = dose if it differs, or a comment. A selection: hits, their analogues and other compounds. The true share with any hit is near 10%. Unless noted, calls follow the shape of the dose curve; as a rule, active = well fitted inhibition curve with a large enough effect; inconclusive = small, poorly fitted or top-dose-only effect, or another doubt; inactive = no such curve, though single readings can be large or run the other way. Potency is read from the fitted curve at half-maximal effect.
SMILES,Pf growth 48h,SARS PLP yeast,NS1 function inh,Pf growth 96h
Cc1ccc(S(=O)(=O)N(C)c2ccc(OCC(=O)Nc3nc4ccccc4s3)cc2)cc1,4.7µM*,9%,3%,3.3µM*
CCN1C(=O)c2ccccc2S(=O)(=O)c2ccc(C(=O)NC(C)C)cc21,0%[0.00184 µM],-1%,4%,?
CCCCn1nnc(NC(=O)c2ccc(-c3ccccc3[N+](=O)[O-])o2)n1,-14%,-1%,-6%,8.3µM*
NNC(=O)c1cc2c(N3CCC(Cc4ccccc4)CC3)ncnc2s1,?,-1%,.,?
O=C(Nc1ccc2c(c1)oc1ccccc12)c1cccnc1,?,-7%,-51%,2.1µM*
NC(=O)c1nnn(Cc2cc(Cl)c(C(=O)c3ccc(Cl)cc3)c(Cl)c2)c1N,.,.,-5%,.
C=CCSc1nnc(NC(=O)CN2C(=O)NC3(CCCC3)C2=O)s1,14%,21%,6%,-14%
COc1cc(OC)cc(N2C(=O)CC(N3CCC(C(=O)N4CCCCC4)CC3)C2=O)c1 (stereo unspecified),0%,-18%,-118%,15µM*
Cc1ccc(/C=C/S(=O)(=O)NCC(=O)OCC(=O)Nc2c(F)cccc2F)cc1,?,2%,.,-28%
CCOc1ccc(CN(C)c2nc(-c3cccnc3)nc3ccccc23)cc1OC,12µM*,-50%,-44%,?
COc1ccccc1-c1ccc2nnc(SC)n2n1,1%,-3%,-5%,2%
COc1ccccc1-c1cc(C(=O)N/N=C/c2ccc(C)s2)c2ccccc2n1,.,12%[6.58 µM],?,1.5µM*
N#CCCn1nc(-c2ccc([N+](=O)[O-])cc2)cc1Nc1ccccc1NC(=O)C(F)(F)F,10µM*,-5%,-3%,10µM*
C#CCOCCOCCOCCNc1nc(N2CCN(C(=O)Cn3cc(CCCCN)nn3)CC2)nc(N2CCN(C(=O)[C@H]([C@@H](C)CC)n3cc(CCCCN)nn3)CC2)n1,-6%,0%,.,77%
CN(CC(=O)NCCc1ccc(S(N)(=O)=O)cc1)CC(=O)Nc1cccc(F)c1,-7%,4%,.,-13%
COC(=O)c1cn(NC(=O)c2ccc(OC)c(OC)c2)c(=O)c2ccccc12,?,9%,5%,13µM*
O=C1C=C(Nc2ccccc2)C(=O)c2ccccc21,?,-19%,-51%,2.3µM*
C[N+]12CCCCC1C(COC(=O)c1ccc3c(c1)OCO3)CCC2 (stereo unspecified),9.3µM*,0%,-2%,.
O=C(O)COCC(=O)Nc1ccc(-n2cnnn2)cc1,19%,2%,.,59%
CCOC(=O)CN(C(=O)CSc1nnc(COc2ccc(OC)cc2)n1CC)c1ccccc1,8.3µM*,0%,-33%,6.6µM*
O=C(CC1CCCCC1)NCCS(=O)(=O)N1CCN(c2ccccc2)CC1,2%,1%,.,-1%
CC(C)CC(NC(=O)CCCNC(=O)CCC(=O)OC1O[C@H]2OC3(C)CC[C@H]4[C@H](C)CCC(C1C)C24OO3)C(=O)O (stereo partly specified),?,-10%,-55%,?
COc1cccc(-c2nnn(CC(=O)NC3CCCC3)n2)c1OC,-4%,-3%,7%,9.3µM*
O=[N+]([O-])C(Br)(CO)CO,5%,.,.,11%
Cn1cc(/C=C(\NC(=O)c2ccccc2Cl)C(=O)NCCCN2CCOCC2)c2ccccc21,?,0%,-2%,10µM*
SMILES,Pf growth 48h,SARS PLP yeast,NS1 function inh,Pf growth 96h
Clc1ccc(CCC(Cn2ccnc2)Sc2c(Cl)cccc2Cl)cc1 (stereo unspecified),1.5µM*,.,.,0.93µM*
Cc1cc(C)c(OCC(=O)Nc2nc(-c3ccccn3)cs2)c(C)c1,8.3µM*,-14%,.,?
Cc1cc(NC(=O)COC(=O)[C@@H](NS(=O)(=O)c2ccc(Br)cc2)C(C)C)no1,15%,2%,-3%,37%
CCCC(=NCCc1c(C)[nH]c2ccccc12)C1=C(O)CC(c2ccccc2)CC1=O (stereo unspecified),13µM*,-17%,12%,-16%
Nc1nc(N)c2c(ccc3nccc32)[nH]1,1.7µM*,2%,2%,3.7µM*
O=c1cc(/C=C/c2ccccc2)oc2ccccc12,?,-17%,-31%,-1%
CC1(C(=O)NCCCNc2ncc(C(F)(F)F)cc2Cl)C=CCN1C(=O)c1ccccc1 (stereo unspecified),0%,0%,2%,-22%
Cc1ccc(NC(=O)CCn2nc(C)cc2C)c(C)c1,0%,?,0%,12µM*
Cc1onc(-c2ccccc2)c1C(=O)OCCOc1ccc([N+](=O)[O-])cc1[N+](=O)[O-],.,-2%,2%,4.1µM*
Cc1nc([N+](=O)[O-])c(Br)n1Cc1ccccc1,?,0%,-3%,-13%
Cc1ccc(Sc2ncccc2COC(=O)Nc2c(C)cccc2C)cc1,?,-21%,12%,7.4µM*
OCCC1CN(Cc2cccn2-c2ncccn2)CCN1Cc1ccccc1 (stereo unspecified),-6%,0%,-4%,13µM*
O=C(Nc1ccccc1)Nc1ccc(Cl)c(S(=O)(=O)N2CCOCC2)c1,9.3µM*,-1%,.,?
COC(=O)c1ccc(C23CC4(C2)[C@H](CN(C)[C@@H]4c2ccccc2)C3c2ccc(Cl)nc2)cc1 (stereo partly specified),?,-1%,3%,?
Cn1c(-c2ccc(F)cc2)cnc1NCc1cccc(F)c1,5%,-10%,-20%,-57%
CCOc1ccc(S(=O)(=O)Nc2ccccc2C(=O)N(C)C2CCN(C)CC2)cc1,?,1%,.,?
COC(=O)c1[nH]c2ccc(Cl)cc2c1NC(=O)CN1CCc2cc(OC)c(OC)cc2C1,?,1%,8%,.
COc1cccc(CC(=O)Nc2cc(C(F)(F)F)ccc2N2CCCC2)c1,?,2%,10%,13µM*
O=S(=O)(Nc1cc(Sc2cccc3cccnc23)c(O)c2ccccc12)c1ccccc1,3.3µM*,-15%,1%,243%
C/C(=N\NC(=S)NC1CCCCC1)c1c(F)cccc1F,-15%,-6%,.,10µM*
COc1cc(OC)c2ccc(=O)oc2c1C(CC(=O)N1CCN(c2ccccc2)CC1)c1ccc2c(c1)OCO2 (stereo unspecified),12µM*,-3%,8%,13µM*
COc1ccccc1OCC(=O)N/N=C/c1cccc2cccnc12,3%,-8%,-34%,13µM*
CC(=O)C(=Nc1ccccc1Cl)NNc1ccc(Cl)cc1,12µM*,-115%,?,4.7µM*
CSCCC(NS(=O)(=O)c1ccc(C)cc1)C(=O)NCC(C)(C)N1CCOCC1 (stereo unspecified),?,0%,.,?
COc1ccc(/C=C/C(=O)NCC(=O)N=Nc2c(O)[nH]c3ccc([N+](=O)[O-])cc23)cc1,-26%,-1%,24%,40%
COc1ccccc1-c1nn2c(-c3ccccc3Cl)nnc2s1,?,-4%,13µM*,.
